Experimental data taken from PubChem BioAssay (NCI).
The panel holds about 83,000 compounds, 20% with a hit somewhere; the sample as a whole holds those more often.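 Percent growth is the endpoint: 0 to 100 indicates growth inhibition (40 means 60% inhibition), 0 means no net growth, and negative values indicate cell death.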 Values without a mark were called inactive. Activity calls are given as the source filed them. How the source made its calls: active means growth percent below 10; inactive means the rest.

Experiments:
Experiment in all cases: NCI-60 one-dose screen, 48 h (100 = growth as untreated, 0 = no growth, -100 = all killed)
Details in all cases: 10 µM unless noted
[1] = system: NCI-H23 lung
[2] = system: NCI-H226 lung
[3] = system: NCI-H322M lung
[4] = system: HOP-62 NSCLC
[5] = system: NCI-H460 lung
[6] = system: HOP-92 NSCLC
[7] = system: NCI-H522 lung
[8] = system: A549/ATCC NSCLC
[9] = system: 786-0 renal
[10] = system: COLO 205 colon

SMILES | growth [1] | growth [2] | growth [3] | growth [4] | growth [5] | growth [6] | growth [7] | growth [8] | growth [9] | growth [10]
COc1ccccc1NC(=O)C1CC(c2ccc(F)cc2)=NO1 (stereo not given) | 100% | 99.2% | 102% | 97.5% | 98.5% | 89.7% | 92.6% | 95.2% | 101% | 111%
COc1cc2nc(-c3ccc(Cl)cc3)cc(OCCCN3CCCC3)c2cc1OC | 62.8% | -13.5% (active) | 58.5% | 45.3% | 25.2% | 25% | 38.1% | 41.5% | 67.4% | 21.5%
CC(c1ccccc1)C(C(=O)c1ccccc1)c1ccccc1 (stereo not given) | 84.6% | 73.5% | 103% | 44.8% | 88.3% | 107% | 68.4% | 80% | 83.5% | 112%
CCCCC[n+]1ccc(SCC(=O)N(C)c2ccc(Oc3ccccc3)cc2)c2ccccc21 | 90.3% | 106% | 107% | 115% | 107% | 99.9% | 63.3% | 96.2% | 102% | 20.9%
Cc1cc2c(c(C)c1Cl)C(=O)/C(=C/c1ccc(O)c(O)c1)O2 | 94.6% | 92.9% | 104% | 90.5% | 99.9% | 90.2% | 87.3% | 97.8% | 107% | 114%
O=C1CC(=O)OC(c2ccc([N+](=O)[O-])cc2)O1 | 43.6% | 34.8% | 51.7% | 26.5% | 35.6% | 36.9% | -65.5% (active) | 33.6% | -73.8% (active) | -31% (active)
N#Cc1c(-c2cccc([N+](=O)[O-])c2)nc(SCC(=O)c2ccc(Cl)cc2)[nH]c1=O | 98.5% | 97.6% | 96.8% | 87.4% | 108% | 94.3% | 88.8% | 101% | 96.7% | 103%
CNC(=O)c1cccc(Cn2nc(C)c(NC(=O)c3ccc(COc4ccc(C(F)(F)F)cc4C)cc3)c2C)n1 | 43.5% | 44.4% | 88.9% | 46% | 50.8% | 74.4% | 40% | 39.1% | 61.9% | 37.3%
c1ccc(Cn2cnc3ccc(-c4nc(-c5ccc6c(c5)ncn6C5CCCCC5)cn5ccnc45)cc32)cc1 | -22.8% (active) | -63.1% (active) | 16% | -9.39% (active) | -20.3% (active) | -83.6% (active) | -35.2% (active) | -5.05% (active) | -19.4% (active) | -29.9% (active)
CCCCCCCCCCCCCCCC[N+]1(C)CCN(SN2CC[N+](C)(CCCCCCCCCCCCCCCC)CC2)CC1 | 52.8% | 78.9% | 80.3% | 56.6% | 29.6% | 15.5% | 54.8% | 72% | 30.3% | 61%
CN1CCN(c2ccc(NC3=C(Cl)C(=O)c4ncccc4C3=O)cc2C(F)(F)F)CC1 | 58.7% | 102% | 98% | 114% | 101% | -76.4% (active) | -49.8% (active) | 104% | 82.6% | -16.7% (active)
COC(=O)C(CC=O)C(=O)C(=O)Nc1cccc(C(F)(F)F)c1 (stereo not given) | 101% | 98.7% | 97.3% | 82.2% | 98.6% | 95.1% | 87.2% | 78.1% | 107% | 110%
CCCCCCNC(=O)Oc1ccc(/C(=C(\C)c2ccccc2)c2ccc(OCCN3CCCCC3)cc2)cc1 | 68.7% | 93.8% | 80.5% | 75.4% | 41% | 64.1% | 71.8% | 64.4% | 16.3% | 5.73% (active)
COc1ccc(/C=C2\Oc3cc(OCCCN4CCCCC4)ccc3C2=O)cc1OC | 92.1% | 90% | 92.1% | 85.7% | 89% | 65.9% | 99.1% | 93.6% | 88.7% | 98.3%
COc1ccc(C(=O)c2nc3ccccc3n2CC(=O)c2ccc(Cl)cc2)cc1 | 30.9% | 37.5% | 84.8% | 42.4% | 68.7% | 54.4% | -22.3% (active) | 81.4% | 34.7% | 111%
COc1ccc(/C=C/c2nc(Nc3ccc(Cl)cc3)c3ccccc3n2)cc1 | 73.1% | 71.1% | 44.3% | 69% | 18.2% | 63.5% | 69.3% | 35% | 36.9% | 63.1%
CC(C)=CCC[C@](C)(O)[C@H]1CC[C@]2(C)[C@@H]1CC[C@@H]1[C@@]3(C)C/C(=C/c4ccccc4)C(=O)C(C)(C)[C@@H]3CC[C@]12C | 84.7% | 93.7% | 93.7% | 92.2% | 91.1% | 78.8% | 77.9% | 85.1% | 92.2% | 99.9%
CC(C)(C)[Si](C)(C)OC1[C@@H](O[Si](C)(C)C(C)(C)C)[C@@H](CNC(=O)NC(=O)CCl)O[C@H]1n1cnc2c(NC(=O)Nc3ccccc3)ncnc21 (stereo not given in full) | -93.3% (active) | -93.8% (active) | 120% | -95.5% (active) | 11.9% | -74% (active) | -61.9% (active) | 1.49% (active) | -93.8% (active) | -18.3% (active)
CC(=O)Nc1ccc(-n2cnc3cc(-c4ccc(OCCN5CCCCC5)cc4)ccc32)cc1 | 73.2% | 74.1% | 104% | 82.5% | 4.54% (active) | 105% | 91.9% | -3.26% (active) | -40.9% (active) | 107%
CCN1CCN(CCNc2nccc(-c3c(-c4cccc(OC)c4)nc4occn34)n2)S1(=O)=O | 105% | 92.2% | 111% | 129% | 96.7% | 84.5% | 89.5% | 101% | 113% | 42.6%
COc1ccccc1/C(C)=N/NC(=O)CSc1nc2ccccc2c(=O)n1Cc1ccc(S(N)(=O)=O)cc1 | 96.7% | 95.5% | 90% | 93.5% | 100% | 105% | 82.1% | 95.2% | 97.3% | 119%
COc1cc2c3c(c4c5ccccc5[nH]c4c2c(OC)c1OC)C(=O)N(CCN1CCOCC1)C3=O | 63% | 69.8% | 68.2% | 59.9% | 18.6% | 75.4% | 35.4% | 45.1% | 56.2% | 56.4%
O=C(O)c1ccc(NCc2cn(-c3ccc(C(F)(F)F)cc3)nc2-c2ccc(C(=O)O)cc2)cc1 | 107% | 111% | 106% | 101% | 103% | -7.09% (active) | 93.1% | 106% | 105% | 119%
C#CCNC(=O)c1cccc2c1cc(C)n2-c1nc2c(c(NCc3ccccc3)n1)CCCC2 | -42.8% (active) | -67.1% (active) | -4.53% (active) | -6.14% (active) | -30.8% (active) | -61% (active) | -25.8% (active) | -29.5% (active) | -48.4% (active) | -46.4% (active)
NS(=O)(=O)c1ccc(CCN2C(=O)c3cc(Cl)c(Cl)cc3C2=O)cc1 | 105% | 106% | 97.8% | 102% | 109% | 104% | 86.5% | 105% | 96.7% | 115%
C=C1C(=O)O[C@H]2[C@H]1CC/C(CNC(=O)CCc1ccc(OC)cc1)=C\CC[C@@]1(C)O[C@@H]21 | 85.3% | 89.9% | 91.4% | 83.6% | 90.4% | 19.8% | 20.2% | 81.7% | 34% | 15.1%
